Results taken from PubChem BioAssay (EPA / NIEHS).
Where “and” joins values, the source holds several entries; their conditions need not be identical. Equal values may be shown once. Results filed as inconclusive are left out. A structure can be active in one record and inactive in another. Calls of active or inactive are those of the source. How the source made its calls, unless noted: active means hit-call score of the fitted dose curve at least 0.9, where 1 is the maximum; inactive means score below 0.9.

Tests used:
[1] = ATG_PBREM_CIS: Attagene CIS-FACTORIAL HepG2 Assay for human Phenobarbital-responsive Enhancer Module (PBREM) (AID 2282955); conditions: HepG2 PBREM cis-reporter, Attagene multiplexed transcription; actives raise or lower the signal
Method in brief: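 Endogenous transcription factors in human liver HepG2 cells drive a PBREM cis-element reporter, whose transcript level after 24 h treatment is quantified by RT-PCR with capillary electrophoresis; activity fitted in both directions against DMSO.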

[2] = biological target: Paired box protein Pax-6 (Homo sapiens) (UniProt P26367); assay: ATG_Pax6_CIS: Attagene CIS-FACTORIAL HepG2 Assay for human Paired Box 6 (PAX6) (AID 2282956); conditions: HepG2 CIS-FACTORIAL PAX6 reporter transcription, RNA readout; actives raise or lower the signal
Chain of Paired box protein Pax-6 (Homo sapiens) (P26367 whole entry, looked up): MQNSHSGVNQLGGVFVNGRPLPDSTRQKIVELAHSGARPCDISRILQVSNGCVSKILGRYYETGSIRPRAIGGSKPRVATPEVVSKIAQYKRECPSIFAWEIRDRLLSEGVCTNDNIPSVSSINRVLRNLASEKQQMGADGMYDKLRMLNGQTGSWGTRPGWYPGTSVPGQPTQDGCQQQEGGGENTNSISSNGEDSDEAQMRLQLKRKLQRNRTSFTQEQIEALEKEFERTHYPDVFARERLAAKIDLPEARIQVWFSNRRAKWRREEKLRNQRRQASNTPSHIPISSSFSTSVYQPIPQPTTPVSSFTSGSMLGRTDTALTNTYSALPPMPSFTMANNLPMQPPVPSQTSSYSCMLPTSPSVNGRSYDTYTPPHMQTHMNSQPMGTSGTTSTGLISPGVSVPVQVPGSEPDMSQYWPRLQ
Method in brief: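 Fluorescent RT-PCR products separated by capillary electrophoresis report PAX6-linked promoter mRNA in HepG2 cells 24 h post-dose. Curves fitted bidirectionally, DMSO as negative control.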

[3] = ATG_PXRE_CIS: Attagene CIS-FACTORIAL HepG2 Assay for human Pregnane X Receptor Element (PXRE) (AID 2282957); conditions: HepG2 Attagene CIS-FACTORIAL PXRE reporter, mRNA; actives raise or lower the signal
Method in brief: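 Endogenous transcription factor activity in HepG2 was gauged through induction of reporter mRNA driven by a cis-regulating promoter element, sampled 24 h post-treatment. Activity was fitted in both directions against DMSO negative control.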

[4] = ATG_PPRE_CIS: Attagene CIS-FACTORIAL HepG2 Assay for human Peroxisome Proliferator-activated Response Element (PPRE) (AID 2282958); conditions: HepG2 PPRE cis-element reporter, Attagene transcription factor profiling; actives raise or lower the signal
Method in brief: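 HepG2, transient MRTU transfection (cis promoter elements, endogenous TFs). 24 h dosing. RNA → oligo(dT) RT → PCR → 6-FAM primer extension → HpaI digest → CE. Bidirectional fit vs DMSO.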

[5] = ATG_RORE_CIS: Attagene CIS-FACTORIAL HepG2 Assay for human RAR-related Orphan Receptor Element (RORE) (AID 2282959); conditions: HepG2 Attagene cis-factorial RORE reporter, mRNA; actives raise or lower the signal
Method in brief: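 Transient MRTU transfection of human HepG2 liver cells (FuGene 6); 24 h compound exposure; TriZol RNA, oligo(dT) RT, PCR, FAM labeling, HpaI cut, CE fragment analysis. DMSO = negative control/baseline.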

[6] = ATG_Sox_CIS: Attagene CIS-FACTORIAL HepG2 Assay for human SRY-box transcription factor (SOX) (AID 2282960); conditions: HepG2 Attagene cis-factorial SOX reporter, mRNA; actives raise or lower the signal
Method in brief: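 Endogenous factor activity in human liver HepG2 cells carrying transfected cis-regulated reporter units. RNA taken 24 h post-dose, reverse-transcribed, PCR-amplified and sized by capillary electrophoresis. Gain or loss of signal fitted relative to DMSO.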

[7] = biological target: Transcription factor Sp1 (Homo sapiens) (UniProt P08047); assay: ATG_Sp1_CIS: Attagene CIS-FACTORIAL HepG2 Assay for human Specificity Protein 1 (Sp1) (AID 2282961); conditions: HepG2 Sp1 cis-reporter transcription, actives raise or lower the signal
Chain of Transcription factor Sp1 (Homo sapiens) (P08047 whole entry, looked up): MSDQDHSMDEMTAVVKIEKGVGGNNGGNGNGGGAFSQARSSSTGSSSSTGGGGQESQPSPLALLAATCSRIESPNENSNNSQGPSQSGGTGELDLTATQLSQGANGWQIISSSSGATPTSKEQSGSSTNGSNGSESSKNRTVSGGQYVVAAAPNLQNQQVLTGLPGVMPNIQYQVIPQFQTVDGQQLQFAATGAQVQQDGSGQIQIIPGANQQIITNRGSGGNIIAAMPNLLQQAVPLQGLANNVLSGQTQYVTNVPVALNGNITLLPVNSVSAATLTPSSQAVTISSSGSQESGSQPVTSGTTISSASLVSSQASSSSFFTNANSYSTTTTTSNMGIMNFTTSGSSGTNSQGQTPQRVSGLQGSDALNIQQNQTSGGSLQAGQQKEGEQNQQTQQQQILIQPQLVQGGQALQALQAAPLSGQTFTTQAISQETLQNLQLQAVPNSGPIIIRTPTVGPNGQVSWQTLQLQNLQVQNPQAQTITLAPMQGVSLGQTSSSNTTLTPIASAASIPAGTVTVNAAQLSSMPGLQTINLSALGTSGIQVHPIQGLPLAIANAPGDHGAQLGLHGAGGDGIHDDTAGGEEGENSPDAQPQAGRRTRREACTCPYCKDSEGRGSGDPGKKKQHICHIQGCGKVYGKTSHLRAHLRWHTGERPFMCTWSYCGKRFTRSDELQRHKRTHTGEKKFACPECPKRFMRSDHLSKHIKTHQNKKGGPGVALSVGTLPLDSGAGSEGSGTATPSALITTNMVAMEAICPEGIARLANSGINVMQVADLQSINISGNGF
Method in brief: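 Transient MRTU-transfected HepG2, 24 h compound exposure. Total RNA → oligo(dT) RT → PCR of reporter → 6-FAM primer extension → HpaI digest → CE. Endpoint fitted both directions vs DMSO.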

[8] = ATG_SREBP_CIS: Attagene CIS-FACTORIAL HepG2 Assay for human Sterol Regulatory Element Binding (SREBP) (AID 2282962); conditions: HepG2 Attagene cis-factorial SREBP reporter, mRNA; actives raise or lower the signal
Method in brief: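 Endogenous factor activity is measured in HepG2 through multiplexed reporter units under cis-element control. Following a 24 h incubation, reporter transcripts are reverse-transcribed, PCR-amplified and sized by capillary electrophoresis; activity is fitted in both directions relative to DMSO.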

[9] = biological target: Signal transducer and activator of transcription 3 (Homo sapiens) (UniProt P40763); assay: ATG_STAT3_CIS: Attagene CIS-FACTORIAL HepG2 Assay for human Signal Transducer and Activator of Transcription 3 (STAT3) (AID 2282963); conditions: HepG2, Attagene cis-factorial STAT3 reporter transcription; actives raise or lower the signal
Chain of Signal transducer and activator of transcription 3 (Homo sapiens) (P40763 whole entry, looked up, the tested form may be a part): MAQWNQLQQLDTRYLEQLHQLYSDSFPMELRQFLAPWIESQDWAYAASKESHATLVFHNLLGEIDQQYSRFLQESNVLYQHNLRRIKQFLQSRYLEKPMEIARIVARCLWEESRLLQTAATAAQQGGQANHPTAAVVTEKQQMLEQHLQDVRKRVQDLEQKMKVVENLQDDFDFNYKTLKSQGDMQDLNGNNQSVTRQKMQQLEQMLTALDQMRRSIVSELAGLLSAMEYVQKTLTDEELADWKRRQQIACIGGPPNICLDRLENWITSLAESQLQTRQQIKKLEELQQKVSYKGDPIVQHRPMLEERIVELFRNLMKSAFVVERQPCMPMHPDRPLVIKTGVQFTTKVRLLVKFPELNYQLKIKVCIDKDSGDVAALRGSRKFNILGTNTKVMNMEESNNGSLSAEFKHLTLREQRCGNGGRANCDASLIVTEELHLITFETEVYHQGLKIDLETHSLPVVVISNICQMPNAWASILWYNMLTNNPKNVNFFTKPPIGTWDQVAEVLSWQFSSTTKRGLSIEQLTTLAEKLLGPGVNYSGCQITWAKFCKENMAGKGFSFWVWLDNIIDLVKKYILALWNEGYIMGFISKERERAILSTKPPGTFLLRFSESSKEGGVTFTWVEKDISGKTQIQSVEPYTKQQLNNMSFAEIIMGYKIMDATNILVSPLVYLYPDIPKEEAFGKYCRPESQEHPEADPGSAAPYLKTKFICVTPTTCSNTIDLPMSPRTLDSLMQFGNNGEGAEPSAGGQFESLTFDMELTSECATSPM
Method in brief: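 Fluorescence intensity of 6-FAM-labelled reporter fragments, separated by capillary electrophoresis after RT-PCR, gave the signal. Cells were HepG2 transfected with cis-element reporter units and treated 24 h; fitting was bidirectional relative to DMSO.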

[10] = ATG_TA_CIS: Attagene CIS-FACTORIAL HepG2 Assay for human TA Basal Promoter (AID 2282964); conditions: HepG2 Attagene CIS-factorial TA basal promoter reporter; actives raise or lower the signal
Method in brief: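 Fluorescence from labelled RT-PCR reporter fragments, separated by capillary electrophoresis, gives the signal. Cells: HepG2 transiently carrying multiple reporter units, 24 h chemical dosing. Gain or loss relative to DMSO.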

[11] = ATG_TCF_b_cat_CIS: Attagene CIS-FACTORIAL HepG2 Assay for human T-Cell-Factor with beta-catenin (TCF/b-cat) (AID 2282965); conditions: HepG2 TCF/beta-catenin cis-reporter transcription, actives raise or lower the signal
Method in brief: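 Cells of the HepG2 line carry transiently transfected reporter units whose promoters respond to endogenous factors. Twenty-four hours post-dosing, reporter mRNA induction is measured by fluorescent RT-PCR and capillary electrophoresis, with DMSO as baseline.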

[12] = ATG_TAL_CIS: Attagene CIS-FACTORIAL HepG2 Assay for human TAL Basal Promoter (AID 2282966); conditions: HepG2 Attagene cis-factorial TAL promoter reporter; actives raise or lower the signal;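 further: background control endpoint measuring basal TAL promoter reporter mRNA not a specific factor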
Method in brief: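 Endogenous transcription-factor activity is sensed in HepG2 cells through transfected cis-promoter reporter constructs. After 24 h dosing, reporter transcripts are quantified by RT-PCR and capillary electrophoresis. Gain or loss of signal is fitted relative to DMSO.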

[13] = ATG_TGFb_CIS: Attagene CIS-FACTORIAL HepG2 Assay for human Transforming Growth Factor (TGF) (AID 2282967); conditions: HepG2 Attagene CIS TGFb reporter, mRNA transcription; actives raise or lower the signal
Method in brief: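 Bidirectional fitting relative to DMSO gave the endpoint. Underlying data: reporter mRNA from HepG2 cells carrying transiently transfected cis-regulated reporter constructs, harvested 24 h after dosing and analyzed by RT-PCR and capillary electrophoresis.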

[14] = ATG_VDRE_CIS: Attagene CIS-FACTORIAL HepG2 Assay for human Vitamin D Receptor Element (VDRE) (AID 2282968); conditions: HepG2 VDRE cis-reporter transcription, actives raise or lower the signal
Method in brief: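 Compounds were applied for 24 h to HepG2 cells transfected with promoter-regulated reporter units. Total RNA was reverse-transcribed, and reporter amplicons were fluorescently labelled and sized by capillary electrophoresis.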

[15] = biological target: Nuclear receptor subfamily 1 group I member 3 (Homo sapiens) (UniProt Q14994); assay: ATG_CAR_TRANS: Attagene TRANS-FACTORIAL HepG2 Assay for human Constitutive Androstane Receptor (CAR) (AID 2282969; active means hit-call score of the fitted dose curve at least 0.9, where 1 is the maximum;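 further: activators raise reporter mRNA above DMSO so AC50 marks induction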); conditions: HepG2 Attagene TRANS-FACTORIAL CAR reporter
Chain of Nuclear receptor subfamily 1 group I member 3 (Homo sapiens) (Q14994 whole entry, looked up, the tested form may be a part): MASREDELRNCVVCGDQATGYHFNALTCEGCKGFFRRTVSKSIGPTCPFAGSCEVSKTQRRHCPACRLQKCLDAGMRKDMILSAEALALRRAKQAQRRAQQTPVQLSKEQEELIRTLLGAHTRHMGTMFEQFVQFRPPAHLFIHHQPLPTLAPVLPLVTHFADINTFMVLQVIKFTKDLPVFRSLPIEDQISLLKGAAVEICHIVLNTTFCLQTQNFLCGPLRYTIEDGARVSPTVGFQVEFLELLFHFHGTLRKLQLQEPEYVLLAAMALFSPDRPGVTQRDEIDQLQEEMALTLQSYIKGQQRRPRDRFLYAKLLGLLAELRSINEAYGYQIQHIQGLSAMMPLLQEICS
Method in brief: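 Transiently transfected HepG2, multiplex TRANS reporters (CAR-Gal4 chimera driving GAL4-UAS reporter). 24 h dosing. Readout: reporter transcript by RT-PCR + capillary electrophoresis, fluorescence intensity; positive direction vs DMSO.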

[16] = biological target: Estrogen receptor (Homo sapiens) (UniProt P03372); assay: ATG_ERa_TRANS: Attagene TRANS-FACTORIAL HepG2 Assay for human Estrogen Receptor alpha (ERa) (AID 2282970; active means hit-call score of the fitted dose curve at least 0.9, where 1 is the maximum); conditions: HepG2 Attagene TRANS ERa GAL4 reporter, mRNA
Chain of Estrogen receptor (Homo sapiens) (P03372 whole entry, looked up, the tested form may be a part): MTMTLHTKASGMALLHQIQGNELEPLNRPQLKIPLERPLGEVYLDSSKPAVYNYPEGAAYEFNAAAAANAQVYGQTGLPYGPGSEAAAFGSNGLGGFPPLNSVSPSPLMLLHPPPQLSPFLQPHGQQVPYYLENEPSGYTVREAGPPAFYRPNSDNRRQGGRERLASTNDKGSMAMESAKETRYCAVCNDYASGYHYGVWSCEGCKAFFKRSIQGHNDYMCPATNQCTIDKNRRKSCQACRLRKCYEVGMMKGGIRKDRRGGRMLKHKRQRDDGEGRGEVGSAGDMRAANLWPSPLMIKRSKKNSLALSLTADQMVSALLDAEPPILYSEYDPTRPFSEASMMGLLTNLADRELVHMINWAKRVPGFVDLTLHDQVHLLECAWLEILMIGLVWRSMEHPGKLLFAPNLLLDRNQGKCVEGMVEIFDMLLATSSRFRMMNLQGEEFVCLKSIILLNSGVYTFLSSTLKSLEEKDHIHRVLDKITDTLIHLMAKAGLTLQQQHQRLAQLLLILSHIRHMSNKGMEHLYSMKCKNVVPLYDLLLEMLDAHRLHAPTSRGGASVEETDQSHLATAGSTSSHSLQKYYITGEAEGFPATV
Method in brief: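 Transfected HepG2 cells carrying GAL4-UAS-driven reporter units were dosed for 24 hours. Total RNA was reverse-transcribed, reporter sequences PCR-amplified, FAM-labelled, HpaI-digested and resolved by capillary electrophoresis. Increases over DMSO control defined activity.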

[17] = biological target: Steroid hormone receptor ERR1 (Homo sapiens) (UniProt P11474); assay: ATG_ERRa_TRANS: Attagene TRANS-FACTORIAL HepG2 Assay for human Estrogen-Related Receptor alpha (ERRa) (AID 2282971; active means hit-call score of the fitted dose curve at least 0.9, where 1 is the maximum); conditions: HepG2 Attagene TRANS reporter, ERRa transactivation
Chain of Steroid hormone receptor ERR1 (Homo sapiens) (P11474 whole entry, looked up, the tested form may be a part): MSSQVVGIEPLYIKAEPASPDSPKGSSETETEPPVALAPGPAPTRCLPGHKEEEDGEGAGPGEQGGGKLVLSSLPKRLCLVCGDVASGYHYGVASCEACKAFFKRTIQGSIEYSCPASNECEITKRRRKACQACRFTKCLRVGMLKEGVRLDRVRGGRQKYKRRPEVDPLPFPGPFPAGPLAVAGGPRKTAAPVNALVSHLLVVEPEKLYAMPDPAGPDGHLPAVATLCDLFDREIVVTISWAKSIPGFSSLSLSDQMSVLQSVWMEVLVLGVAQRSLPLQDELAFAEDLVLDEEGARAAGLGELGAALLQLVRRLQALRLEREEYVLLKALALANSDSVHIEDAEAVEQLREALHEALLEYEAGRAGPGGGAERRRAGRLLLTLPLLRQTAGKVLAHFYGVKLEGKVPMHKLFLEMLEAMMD
Method in brief: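 HepG2 cells were transiently transfected with multiple GAL4-UAS reporter units, then dosed with compound for 24 h. Total RNA was reverse-transcribed, reporter cDNA PCR-amplified and fluorescently labelled, and fragments resolved by capillary electrophoresis; induction was compared with DMSO.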

[18] = biological target: X-box-binding protein 1 (Homo sapiens) (UniProt P17861); assay: ATG_Xbp1_CIS: Attagene CIS-FACTORIAL HepG2 Assay for human X-box Binding Protein 1 (XBP1) (AID 2282972); conditions: HepG2 XBP1 cis-element reporter, Attagene multiplex; actives raise or lower the signal
Chain of X-box-binding protein 1 (Homo sapiens) (P17861 whole entry, looked up): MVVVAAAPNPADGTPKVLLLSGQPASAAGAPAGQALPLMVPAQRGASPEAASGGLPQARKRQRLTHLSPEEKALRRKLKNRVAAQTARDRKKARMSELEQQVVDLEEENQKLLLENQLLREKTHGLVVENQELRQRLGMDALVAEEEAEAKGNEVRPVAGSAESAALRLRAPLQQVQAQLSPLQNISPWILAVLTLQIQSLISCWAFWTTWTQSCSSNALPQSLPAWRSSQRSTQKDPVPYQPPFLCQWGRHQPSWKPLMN
Method in brief: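 Multiplexed cis-reporter readout in transfected HepG2 liver cells. Exposure lasted 24 hours. Activity in either direction was fitted against DMSO as negative control and baseline.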

[19] = ATG_M_19_TRANS: Attagene TRANS-FACTORIAL HepG2 Assay for M19 Transcription Factor (Internal Marker) (AID 2282974; active means hit-call score of the fitted dose curve at least 0.9, where 1 is the maximum); conditions: HepG2 Attagene TRANS-FACTORIAL M19 internal marker reporter
Method in brief: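 Fluorescence of 6-FAM-labelled reporter cDNA fragments, separated by capillary electrophoresis, served as the readout. These derived from HepG2 cells carrying transfected GAL4-UAS reporter units after 24 h dosing, with DMSO as negative control.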

[20] = biological target: Androgen receptor (Homo sapiens) (UniProt P10275); assay: ATG_AR_TRANS: Attagene TRANS-FACTORIAL HepG2 Assay for human Androgen Receptor (AR) (AID 2282973; active means hit-call score of the fitted dose curve at least 0.9, where 1 is the maximum); conditions: HepG2 Attagene TRANS-FACTORIAL AR reporter transcription
Chain of Androgen receptor (Homo sapiens) (P10275 whole entry, looked up, the tested form may be a part): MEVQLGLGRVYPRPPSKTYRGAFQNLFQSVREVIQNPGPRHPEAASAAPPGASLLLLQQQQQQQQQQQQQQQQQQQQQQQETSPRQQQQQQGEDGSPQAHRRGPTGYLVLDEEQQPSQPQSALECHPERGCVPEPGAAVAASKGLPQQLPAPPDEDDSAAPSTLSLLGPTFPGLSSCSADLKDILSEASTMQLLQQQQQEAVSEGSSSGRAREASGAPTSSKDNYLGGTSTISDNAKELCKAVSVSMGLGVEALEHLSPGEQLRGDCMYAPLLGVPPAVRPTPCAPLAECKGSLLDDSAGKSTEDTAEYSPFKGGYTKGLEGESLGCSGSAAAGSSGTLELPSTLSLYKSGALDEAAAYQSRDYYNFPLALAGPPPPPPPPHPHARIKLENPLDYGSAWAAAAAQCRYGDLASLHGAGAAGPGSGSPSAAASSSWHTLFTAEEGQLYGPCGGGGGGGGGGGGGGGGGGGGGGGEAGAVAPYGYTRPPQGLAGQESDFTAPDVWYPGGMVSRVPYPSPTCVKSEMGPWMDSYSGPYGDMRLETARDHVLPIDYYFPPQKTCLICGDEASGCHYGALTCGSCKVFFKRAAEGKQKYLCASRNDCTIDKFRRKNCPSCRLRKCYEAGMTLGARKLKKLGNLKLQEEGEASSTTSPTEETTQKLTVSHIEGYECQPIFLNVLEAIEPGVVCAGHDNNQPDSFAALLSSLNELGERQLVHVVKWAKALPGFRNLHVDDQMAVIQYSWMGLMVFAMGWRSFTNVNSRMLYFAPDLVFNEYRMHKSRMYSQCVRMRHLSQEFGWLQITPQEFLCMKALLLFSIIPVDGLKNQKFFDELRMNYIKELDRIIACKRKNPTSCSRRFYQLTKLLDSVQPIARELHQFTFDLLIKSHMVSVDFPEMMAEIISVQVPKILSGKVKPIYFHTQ
Method in brief: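 Transfected HepG2, 24 h treatment, chimeric NR-Gal4 driving GAL4-UAS reporters. mRNA induction by RT-PCR/capillary electrophoresis fluorescence; DMSO as negative control and baseline.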

Measured: AC50

CCOP(=S)(OCC)SCn1nnc2ccccc2c1=O
active: [1] 1.32 µM | [3] 0.673 µM | [14] 1.61 µM | [16] 3.08 µM
not listed: [20]
inactive: all other assays above

OCC(F)(F)OC(F)(F)C(F)(F)OC(F)(F)CO
active: [3] 74.8 µM | [16] 9.78 µM
not listed: [15] | [17] | [19]
inactive: all other assays above

CCOC(=O)c1ccccc1C(=O)OCC
not listed: [15] | [19] | [20]
inactive: all other assays above

N#Cc1cc([N+](=O)[O-])ccc1N
not listed: [19] | [20]
inactive: all other assays above

COC(=O)C(F)(F)C(F)(F)OC(F)(C(F)(F)F)C(F)(F)OC(F)=C(F)F (stereo unspecified)
inactive: [1] | [2] | [5] | [6] | [7] | [8] | [9] | [10] | [11] | [12] | [13] | [14] | [15] | [16] | [17] | [18] | [20] | [19]
active: [3] 4.84 µM and 15.2 µM and 5.55 µM | [4] 160 nM and 436 nM and 230 nM | [5] 0.451 µM | [11] 9.92 µM | [13] 87.4 µM | [14] 18.3 µM | [16] 30.3 µM and 13.7 µM

Cc1ccc(C(=O)Cl)cc1
not listed: [15] | [16] | [20]
inactive: all other assays above

C/C(=N\NC(=O)Nc1cc(F)cc(F)c1)c1ncccc1C(=O)O
active: [3] 172 µM
inactive: [1] | [2] | [3] | [5] | [7] | [8] | [9] | [10] | [11] | [12] | [13] | [14] | [15] | [16] | [18] | [19]

CCOP(=S)(S)OCC
active: [3] 57.5 µM
not listed: [17] | [19]
inactive: all other assays above

CCCCC(CC)COC(=O)c1c(Br)c(Br)c(Br)c(Br)c1C(=O)OCC(CC)CCCC (stereo unspecified)
active: [3] 19.9 µM
not listed: [15] | [17] | [19] | [20]
inactive: all other assays above

O=C(O)C(F)(F)OC(F)(F)C(F)(F)OC(F)(F)F
active: [4] 96.5 µM and 114 µM
inactive: all other assays above

C=CC(=O)OCC(CC)(COC(=O)C=C)COC(=O)C=C
active: [2] 15.5 µM | [7] 26.2 µM | [8] 27 µM | [13] 49.4 µM | [14] 3.37 µM
not listed: [15] | [19]
inactive: all other assays above

FC(F)(F)c1ccc(Cl)cc1
not listed: [16] | [17] | [19] | [20]
inactive: all other assays above

O=C(O)C=CC(F)(C(F)(F)F)C(F)(F)F
not listed: [15] | [19]
inactive: all other assays above

CCOP(=S)(NC(C)C)Oc1ccccc1C(=O)OC(C)C (stereo unspecified)
active: [3] 0.699 µM | [5] 46.6 µM | [14] 1.5 µM | [16] 3.51 µM
not listed: [19] | [20]
inactive: all other assays above

CC(Cl)CN(C)C (stereo unspecified)
not listed: [15] | [17] | [20]
inactive: all other assays above
